Data: PMC9838217, “Structure of SALL4 zinc finger domain reveals link between AT-rich DNA binding and Okihiro syndrome”
Changes are numbered by the printed parent chain.

biological target: T1, SALL4 ZFC4 WT (HT-SELEX) (Mus musculus, UniProt Q8BX22 870-940); assay: HT-SELEX; high values mean tight binding; conditions: protein: recombinant; vector His6-GST; dsDNA, one strand shown
T1 sequence: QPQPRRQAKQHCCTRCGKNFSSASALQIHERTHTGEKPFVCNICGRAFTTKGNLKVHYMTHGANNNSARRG
Procedure, shortened: (§1)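 Recombinant mouse SALL4 zinc finger cluster 4 (residues 870–940, 1 µg), purified, was mixed with library DNA (1.5 µg in the first cycle, 200 ng thereafter) in 100 µl of buffer containing 10 mM Tris–HCl pH 7.5, 50 mM NaCl, poly(dI-dC) and DTT, and left for 10 min at room temperature. Complexes were captured on Ni2+ beads, washed, amplified by PCR and reselected for up to 6 cycles in triplicate, after which MiSeq sequencing and a 6-mer scan followed. Binding signal is the read fraction of each canonical k-mer, given as fold change relative to the starting random library.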

Row | Sequence | binding signal [fold-change vs cycle 0]
1 | AAAAAT | 3.83 ± 0.465
2 | CACAGG | 0.432 ± 0.00836
3 | GTCCCA | 0.392 ± 0.0166
4 | GACACC | 0.393 ± 0.0241
5 | CCCTCC | 0.318 ± 0.0193
6 | TACGCA | 0.51 ± 0.0296
7 | CTCTCA | 0.878 ± 0.0209
8 | CCCAAA | 0.588 ± 0.013
9 | CTCAGA | 0.791 ± 0.0265
10 | GAATCC | 0.85 ± 0.00926
11 | AAGTCG | 0.537 ± 0.0353
12 | CGAACC | 0.34 ± 0.0157
13 | CTGAAC | 0.859 ± 0.0362
14 | AGAACC | 0.8 ± 0.0457
15 | ATCGGG | 0.397 ± 0.0233
16 | CCCATC | 0.471 ± 0.0121
17 | GCTAGA | 0.636 ± 0.0274
18 | CTGCTC | 0.36 ± 0.0162
19 | CCTGAC | 0.451 ± 0.0407
20 | TGCTAA | 1.16 ± 0.0453

Row | Sequence | binding signal [fold-change vs cycle 0]
21 | ATCTCC | 0.945 ± 0.0285
22 | GTCCTA | 0.764 ± 0.0287
23 | ATGTCG | 0.521 ± 0.0491
24 | ATTATA | 4.99 ± 0.594
25 | CGTCAC | 0.375 ± 0.0256
26 | ACGATC | 0.662 ± 0.038
27 | ACGCTA | 0.566 ± 0.0296
28 | TCTTAA | 2.07 ± 0.0682
29 | CAGTAA | 1.35 ± 0.0452
30 | CGTAAC | 0.768 ± 0.0406
31 | TAGGGA | 0.931 ± 0.0124
32 | CGCTAA | 0.488 ± 0.0307
33 | AGCGTA | 0.55 ± 0.0304
34 | AAGCTG | 0.608 ± 0.0202
35 | AACGAT | 1.21 ± 0.0566
36 | ACGCAT | 0.526 ± 0.0513
37 | CGAGAC | 0.365 ± 0.0341
38 | TCAGGA | 0.887 ± 0.0551
39 | TAATAA | 5.02 ± 0.619
40 | ATCATA | 2.91 ± 0.29

biological target: T2, SALL4 ZFC4 R900W (HT-SELEX) (Mus musculus, UniProt Q8BX22 870-940, R900W); assay: HT-SELEX; high values mean tight binding; conditions: protein: recombinant; vector His6-GST; dsDNA, one strand shown
T2 sequence: T1 sequence with R31W
Procedure, shortened: as §1

Row | Sequence | binding signal [fold-change vs cycle 0]
41 | AAAAAT | 2.16 ± 0.197
42 | CACAGG | 0.527 ± 0.0297
43 | GTCCCA | 0.464 ± 0.0186
44 | GACACC | 0.461 ± 0.0351
45 | CCCTCC | 0.362 ± 0.0224
46 | TACGCA | 0.54 ± 0.0242
47 | CTCTCA | 0.992 ± 0.023
48 | CCCAAA | 0.653 ± 0.0116
49 | CTCAGA | 0.909 ± 0.0246
50 | GAATCC | 0.935 ± 0.0194
51 | AAGTCG | 0.634 ± 0.0134
52 | CGAACC | 0.416 ± 0.00929
53 | CTGAAC | 0.995 ± 0.0342
54 | AGAACC | 0.93 ± 0.0272
55 | ATCGGG | 0.457 ± 0.0142
56 | CCCATC | 0.54 ± 0.0172
57 | GCTAGA | 0.746 ± 0.0225
58 | CTGCTC | 0.436 ± 0.00828
59 | CCTGAC | 0.547 ± 0.0213
60 | TGCTAA | 1.24 ± 0.0475

Row | Sequence | binding signal [fold-change vs cycle 0]
61 | ATCTCC | 1.04 ± 0.0372
62 | GTCCTA | 0.905 ± 0.0413
63 | ATGTCG | 0.603 ± 0.00997
64 | ATTATA | 2.65 ± 0.265
65 | CGTCAC | 0.436 ± 0.013
66 | ACGATC | 0.773 ± 0.0211
67 | ACGCTA | 0.638 ± 0.0194
68 | TCTTAA | 2.14 ± 0.15
69 | CAGTAA | 1.48 ± 0.063
70 | CGTAAC | 0.887 ± 0.0447
71 | TAGGGA | 0.998 ± 0.0215
72 | CGCTAA | 0.562 ± 0.0185
73 | AGCGTA | 0.623 ± 0.0245
74 | AAGCTG | 0.708 ± 0.0215
75 | AACGAT | 1.27 ± 0.0691
76 | ACGCAT | 0.556 ± 0.0269
77 | CGAGAC | 0.454 ± 0.0153
78 | TCAGGA | 1.02 ± 0.0319
79 | TAATAA | 2.78 ± 0.312
80 | ATCATA | 2.08 ± 0.118

biological target: T3, SALL4 ZFC4 G921D (HT-SELEX) (Mus musculus, UniProt Q8BX22 870-940, G921D); assay: HT-SELEX; high values mean tight binding; conditions: protein: recombinant; vector His6-GST; dsDNA, one strand shown
T3 sequence: T1 sequence with G52D
Procedure, shortened: as §1

Row | Sequence | binding signal [fold-change vs cycle 0]
81 | AAAAAT | 1.9 ± 0.223
82 | CACAGG | 0.624 ± 0.0533
83 | GTCCCA | 0.563 ± 0.0717
84 | GACACC | 0.593 ± 0.067
85 | CCCTCC | 0.457 ± 0.0716
86 | TACGCA | 0.668 ± 0.0555
87 | CTCTCA | 1.04 ± 0.0372
88 | CCCAAA | 0.729 ± 0.0699
89 | CTCAGA | 0.948 ± 0.031
90 | GAATCC | 0.989 ± 0.0139
91 | AAGTCG | 0.747 ± 0.0488
92 | CGAACC | 0.549 ± 0.0764
93 | CTGAAC | 1.01 ± 0.0412
94 | AGAACC | 0.981 ± 0.014
95 | ATCGGG | 0.568 ± 0.0671
96 | CCCATC | 0.613 ± 0.034
97 | GCTAGA | 0.8072 ± 0.00258
98 | CTGCTC | 0.567 ± 0.028
99 | CCTGAC | 0.654 ± 0.0358
100 | TGCTAA | 1.21 ± 0.0656

Row | Sequence | binding signal [fold-change vs cycle 0]
101 | ATCTCC | 1.06 ± 0.0438
102 | GTCCTA | 0.9363 ± 0.00722
103 | ATGTCG | 0.73 ± 0.0508
104 | ATTATA | 2.25 ± 0.311
105 | CGTCAC | 0.545 ± 0.0521
106 | ACGATC | 0.907 ± 0.0183
107 | ACGCTA | 0.754 ± 0.0468
108 | TCTTAA | 1.86 ± 0.222
109 | CAGTAA | 1.37 ± 0.109
110 | CGTAAC | 0.922 ± 0.0472
111 | TAGGGA | 1.02 ± 0.0328
112 | CGCTAA | 0.667 ± 0.039
113 | AGCGTA | 0.723 ± 0.0232
114 | AAGCTG | 0.801 ± 0.0274
115 | AACGAT | 1.23 ± 0.0814
116 | ACGCAT | 0.714 ± 0.0322
117 | CGAGAC | 0.565 ± 0.0671
118 | TCAGGA | 1.03 ± 0.0207
119 | TAATAA | 2.32 ± 0.357
120 | ATCATA | 1.88 ± 0.177
